High-throughput results: PubChem, several laboratories
LGR2 antag: inhibitors of bursicon-induced LGR2 CRE-luciferase signal, primary screen, cell-based, HEK293, CRE-luciferase reporter, bursicon stimulation. bursicon-stimulated, 4 h. 380,000 tested, 0.35% active. inhibition, % at 9.99 µM. Drosophila bursicon receptor LGR2 (rickets);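 active = drop in luminescence signal, shown as inhibition above about 50% in the replicate tests, limit read from the data, passing the limit was not always enough; inconclusive = probably only some replicates passing the limit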;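 note: agonist challenge used bursicon conditioned medium at about half maximal strength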
TROY signal inh: inhibitors of TROY-driven NF-kB signaling, primary screen, Q293 LMP1-TROYcd cells, NF-kB luciferase, uHTS; inhibition, % at 10 µM; Q293 LMP1-TROYcd NF-kB luciferase reporter, 4 h; AID 1347056, 2019; 360,000 tested, 0.98% active;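 active = compounds whose plate-normalised and pattern-corrected inhibition of the luciferase reporter signal at the single screening dose is 50% or more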
EWS-Fli block: EWS/Fli-driven NR0B1 reporter inhibitors, primary screen, A673 cells, NR0B1 luciferase, luminescence, MLPCN library; viability-normalised; inhibition, % at 12.6 µM; 350,000 tested, 0.67% active;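 active = mean inhibition of at least 50% after viability correction, with every replicate also passing that limit; inconclusive = mean reaches 50% but only one of two replicates passes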;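 note: firefly luciferase signal divided by Alamar Blue viability fluorescence both relative to DMSO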
TWEAK-Fn14 inh: inhibitors of TWEAK-Fn14 signaling, primary screen, luciferase reporter cells, uHTS; TWEAK-stimulated Fn14 reporter cells, luciferase luminescence, 8 h; inhibition, % at 10 µM; 360,000 tested, 2% active; AID 1159606, 2016; in the data active = inhibition above about 50%
LMP1 NFkB inh: EBV LMP1-driven NF-kappaB luciferase reporter inhibitors, primary screen, cell-based, luminescence, single point | LMP1-induced NF-kappaB luciferase reporter cells | inhibition, % at 12.5 µM | 350,000 tested, 0.69% active; in the data active = inhibition above about 41%; inconclusive = no clear call, values can overlap the other calls;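 note: 0% = neutral control wells and 100% = reference inhibitor control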
Numbers without * were called inactive; ? = inconclusive; . = no result shown. This is a sample that favours compounds with a hit; in the whole collection about 2.6% have one here.

SMILES	LGR2 antag	TROY signal inh	EWS-Fli block	TWEAK-Fn14 inh	LMP1 NFkB inh
COc1ccc2c(c1)CC/C(=C/c1ccccn1)C2=O	15	1	-70	40	5
O=C(NCCSc1ccccc1)c1ccc(Br)cc1	.	-10	-28	26	-36
C[C@@H]1CN([C@H](C)CO)S(=O)(=O)c2ccc(-c3ccc(C#N)cc3)cc2O[C@@H]1CN(C)C	-3	.	-2	.	.
Cc1ccc(S(=O)(=O)n2nc(OC(=O)c3ccccc3F)cc2N)cc1	-13	30	9	2	-6
O=[N+]([O-])c1ccc(O)c(/C=N/NC(=S)Nc2ccc(Cl)cc2Cl)c1	-2	33	11	71*	24
Cc1c(C(=O)N2CCN(c3ccccn3)CC2)sc2ncnc(N3CCN(c4ccccc4)CC3)c12	.	3	.	8	12
C[C@@H]1CN([C@H](C)CO)C(=O)c2cc(NC(=O)Nc3ccc(C(F)(F)F)cc3)ccc2O[C@H]1CN(C)S(=O)(=O)c1ccc(Cl)cc1	0	18	-6	53*	7
O=C(C[C@@H]1C=C[C@@H](NC(=O)c2ccncc2)[C@H](CO)O1)NCCc1ccncc1	-3	.	-2	.	.
CC(C)c1nnc(NC(=O)CCS(=O)(=O)c2nc(-c3cccs3)cc(C(F)(F)F)n2)s1	.	50*	.	62*	-5
COc1cccc(OC)c1C(=O)Nc1ccc2c(c1)OCCO2	.	-6	.	8	-5
Cc1noc(C)c1NC(=O)Nc1ccc2c(c1)CC(=O)N([C@@H](C)CO)C[C@H](C)[C@@H](CN(C)CC1CC1)O2	-4	.	-8	.	.
O=C(NCc1ccccc1)C1=C[C@H](C2CCCCC2)C[C@H](OCCCCO)O1	-1	-29	-2	-9	-1
C[C@@H]1CN([C@@H](C)CO)C(=O)c2cc(NC(=O)Cn3cnnn3)ccc2O[C@H]1CN(C)Cc1ccc(Cl)c(Cl)c1	-4	.	63*	.	.
Cc1noc(C)c1NC(=O)Nc1ccc2c(c1)CC(=O)N([C@@H](C)CO)C[C@@H](C)[C@H](CN(C)S(=O)(=O)c1c(C)noc1C)O2	21	.	-3	.	.
COc1ccccc1C1(O)CCN(CC(=O)Nc2nc(-c3ccccc3)cs2)CC1	36	44	3	55*	16
O=C(NCC(c1ccco1)N1CCCC1)c1ccccc1F (stereo not drawn)	-9	57*	.	53*	-2
CO[C@@H]1CN(C)C(=O)c2ccc(NS(C)(=O)=O)cc2OC[C@@H](C)N(CCC(F)(F)F)C[C@H]1C	-3	.	-2	.	.
COc1ccc(C(=O)/C=C/c2ccccc2)c(OC)c1	0	-27	-82	59*	-9
COC(=O)C(CC#Cc1ccc2c(c1)[C@]1(C(=O)N2)[C@H](c2ccccc2OCCO)N2[C@H](c3ccccc3)[C@H](c3ccccc3)OC(=O)[C@H]2[C@@H]1C(=O)N1CCc2cc(OC)c(OC)cc2C1)C(=O)OC	.	.	56*	.	.
Cn1c(=N)n(CC(=O)c2ccccc2)c2ccccc21	-10	33	65*	45	.
C[C@H](CO)N1C[C@H](C)[C@H](CN(C)Cc2ccc(C(F)(F)F)cc2)Oc2ccc(NS(=O)(=O)c3ccc(Cl)cc3)cc2CC1=O	-8	.	59*	.	.
C[C@@H]1CN([C@H](C)CO)C(=O)Cc2cc(N(C)C)ccc2O[C@@H]1CN(C)Cc1ccc(C(=O)Nc2ccccc2N)cc1	-19	.	8	.	.
CCOC(=O)c1ccccc1NC(=O)COC(=O)C1CC(=O)N(c2ccc3c(c2)OCCO3)C1 (stereo not drawn)	23	-47	-5	7	4
CC(NC(=O)c1ccc(F)cc1)c1ccc2c(c1)CCCC2 (stereo not drawn)	.	53*	.	20	1
CCCCCCc1cc2cc(S(=O)(=O)c3ccc(Cl)cc3)c(=O)oc2cc1O	8	53*	-7	44	7
SMILES	LGR2 antag	TROY signal inh	EWS-Fli block	TWEAK-Fn14 inh	LMP1 NFkB inh
Cc1ccsc1C1C(C#N)=C(N)Oc2n[nH]c(C)c21 (stereo not drawn)	9	6	1	61*	-12
Nc1nc(N)c2c(ccc3c2ccn3Cc2cccc([N+](=O)[O-])c2)n1	3	-22	39	79*	.
COC(=O)N1C(=O)[C@@](c2ccccc2)(C2CCCCC2)N1C(=O)OC	24	49	0	73*	-7
CCN1CCN(c2ccc(S(=O)(=O)N3CCCCC3)cc2NC(=O)/C=C/c2ccc([N+](=O)[O-])cc2)CC1	1	-14	57*	-5	7
CC(=O)Oc1cccc(Nc2ncnc3ccccc23)c1	-19	-4	-48	6	-1
Cn1cnc(S(=O)(=O)N2C[C@@H](O)COC[C@@H]3O[C@@H](CC(=O)NCc4ccc(F)cc4)CC[C@H]32)c1	-6	.	8	.	.
COCC(C)n1c(C)cc(C(=O)COC(=O)c2n[nH]c3ccccc23)c1C (stereo not drawn)	.	78*	.	67*	25
COc1ccc(NC(=O)Nc2ccc3c(c2)C(=O)N([C@H](C)CO)C[C@@H](C)[C@@H](CN(C)C(=O)Nc2c(C)noc2C)O3)cc1	-9	.	-10	.	.
Cc1csc2sc(-c3ccnc(SCC(=O)NCc4ccccc4)n3)c(C)c12	-14	4	55*	2	16
CCOC(=O)N1CCC(Nc2c(-c3ccc(C)c(C)c3)c(=O)c2=O)CC1	.	-8	.	-1	53*
COC(=O)[C@]12CCCCC=C1N(Cc1cccc3ccccc13)C(=O)[C@H](CC(=O)NCc1ccccc1)C2	46	29	-14	14	.
CC(C)CC(=O)Nc1cccc(-c2csc(-c3ccccc3)n2)c1	.	-4	.	-18	67*
O=C1C(C=Nc2ccccc2)=C(O)c2ccccc21	.	53*	.	61*	11
O=C(CNC(=O)c1ccccc1)c1ccccc1	16	-24	-35	50*	5
COc1ccc(NC(=O)Cc2coc3cc(C)c(C(C)C)cc23)cc1S(=O)(=O)N1CCOCC1	12	28	5	53*	5
Cc1ccc(NC(=O)Nc2cccc(F)c2)nc1	-47	-70	-121	-4	-44
CC(=O)NC1CCCCN(C)C1=O (stereo not drawn)	-1	.	-4	.	.
O=C1/C(=C\c2ccccn2)SC(=S)N1c1ccc(S(=O)(=O)Nc2nccs2)cc1	10	-2	3	-8	1
C[C@H]1CCCCO[C@H](CN(C)Cc2ccccc2)[C@@H](C)CN([C@@H](C)CO)C(=O)c2cc(NC(=O)Nc3ccc(C(F)(F)F)cc3)ccc2O1	-2	.	41	.	.
CCCN(CCC)S(=O)(=O)c1ccc(Cl)c([N+](=O)[O-])c1	84*	33	54*	17	2
Cc1cc(OCC(O)CNC(C)c2ccccc2)ccc1C(C)C (stereo not drawn)	66*	-19	20	0	-9
CN1C(=O)c2cc(NC(=O)c3cccs3)ccc2OC[C@@H]2O[C@H](CC(=O)NCCN3CCCCC3)CC[C@H]21	-22	.	7	.	.
CO[C@@H]1CN(C)C(=O)c2ccc(NC(=O)CC(F)(F)F)cc2OC[C@H](C)N(C(=O)C2CC2)C[C@H]1C	9	.	.	.	.
